# Screens: PubChem BioAssay, The Scripps Research Institute Molecular Screening Center
# Hits are enriched below; roughly 3.4% of the tested compounds scored in any of these assays.
# PAFAH2 inh – PAFAH2 (human) inhibition; inhibition, % at 3.39 µM; 340,000 tested, 0.99% active; Q99487; recombinant PAFAH2, FP-rhodamine activity probe, fluorescence polarization;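 active means inhibition above the mean over all tested compounds plus 3 SD, cut at about 30% in these data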;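 further: inhibitors block probe labeling of enzyme so polarization drops; 0% = enzyme with DMSO and 100% = wells lacking PAFAH2 protein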
# PP5 primary – inhibitors of human protein phosphatase 5 (PP5); 320,000 tested, 0.18% active; purified PP5c, OMFP substrate fluorescence; AID 1987; inhibition, % at 6.7 µM; P53041;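 active means inhibition above the campaign's mean inhibition across all tested compounds plus 3 SD, cut at about 9.5% in these data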;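 further: 0% = DMSO only and 100% = 100 µM cantharidin control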
# PP1 counter – counter-screen for PP5 inhibitors: inhibitors of human PP1-alpha. 320,000 tested, 0.9% active. purified PP1alpha, OMFP fluorescence. inhibition, % at 6.7 µM. P62136;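 active means inhibition above the mean inhibition of all tested compounds plus 3 SD, computed separately for each screening campaign, cut at about 15% in these data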
# PAFAH1B3 FP inh – blocks human PAF acetylhydrolase 1B catalytic subunit 3; Q15102; recombinant PAFAH1B3, FP-rhodamine probe, fluorescence polarization; inhibition, % at 3.39 µM; 340,000 tested, 0.28% active; AID 492972;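 active means inhibition above the screen-wide average of all tested compounds plus 3 SD, cut at about 25% in these data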;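 further: 0% = enzyme with DMSO only and 100% = wells lacking PAFAH1B3 protein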
# pPAFAH FP inh – inhibitors of human plasma PAF acetylhydrolase (pPAFAH); Q13093; recombinant pPAFAH, FP-rhodamine probe fluorescence polarization; inhibition, % at 3.39 µM; AID 463082; 330,000 tested, 1.5% active;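 active means inhibition above the mean inhibition across the screen plus 3 SD, cut at about 25% in these data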;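 further: inhibitors block binding of the rhodamine activity-based probe so polarization drops; 0% = enzyme with DMSO and 100% = wells lacking pPAFAH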
# Target sequence (Q13093 whole entry, looked up): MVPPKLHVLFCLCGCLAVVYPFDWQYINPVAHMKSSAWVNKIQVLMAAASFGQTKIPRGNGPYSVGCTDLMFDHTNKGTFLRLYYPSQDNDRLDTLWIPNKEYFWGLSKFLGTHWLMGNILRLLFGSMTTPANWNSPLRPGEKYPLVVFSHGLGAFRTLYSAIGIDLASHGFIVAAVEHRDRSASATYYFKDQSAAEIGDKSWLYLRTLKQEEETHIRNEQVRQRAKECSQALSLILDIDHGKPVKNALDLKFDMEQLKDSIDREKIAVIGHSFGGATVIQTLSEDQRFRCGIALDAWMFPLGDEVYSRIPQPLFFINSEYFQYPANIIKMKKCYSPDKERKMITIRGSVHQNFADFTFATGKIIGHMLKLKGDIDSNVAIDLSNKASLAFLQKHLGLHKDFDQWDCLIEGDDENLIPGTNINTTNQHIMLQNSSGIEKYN
# PAFAH1B2 inh – blocks human PAF acetylhydrolase 1b catalytic subunit 2. 340,000 tested, 1.2% active. inhibition, % at 3.39 µM. recombinant PAFAH1B2, FP-rhodamine activity probe, fluorescence polarization;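 active means inhibition above the mean of all tested compounds plus 3 SD, cut at about 24% in these data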;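 further: 0% = enzyme with DMSO and 100% = wells lacking PAFAH1B2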
# PP5 conf – confirmation of human PP5 phosphatase inhibitors; shares compounds with PP5 primary; Purified PP5, fluorogenic phosphatase substrate, fluorescence; inhibition, % at 6.7 µM; 460 tested, 22% active; AID 2331; in the data active means inhibition above about 9.5%
# PP1 inh counter – counter-screen for PP5 inhibitors: human PP1 phosphatase inhibition. shares compounds with PP5 primary. PP1 enzyme, fluorescent phosphatase substrate. inhibition, % at 6.7 µM. 460 tested, 4% active. AID 2355; in the data active means inhibition above about 16%
# * marks the source's active call; other numbers are inactive results; · = no result shown.
SMILES,PAFAH2 inh,PP5 primary,PP1 counter,PAFAH1B3 FP inh,pPAFAH FP inh,PAFAH1B2 inh,PP5 conf,PP1 inh counter
Cc1ccc(NC(=O)c2ccccc2F)cc1S(=O)(=O)N1CCCCCC1,6,11*,-3,-1,-2,0,0,-1
O=S(=O)(c1ccc(Br)s1)n1cccn1,-1,12*,-3,8,0,10,-3,-4
Cc1ccc(C)c(NC(=O)COC(=O)c2ccc3c(c2)OCO3)c1,20,-1,-3,16,5,2,·,·
CCCCCn1c(CNC(=O)CC)nc2ccccc21,14,-1,1,3,0,4,·,·
Oc1ccc(N=Cc2ccc(-c3cccs3)s2)cc1,9,11*,3,16,22,14,0,-2
COc1ccc(C=O)cc1CN1C(=O)c2ccccc2C1=O,-3,-1,1,3,8,3,·,·
Cc1cccc(C)c1NC(=S)N1CCC(c2ccccc2)C1 (stereo not drawn),2,1,3,5,4,9,·,·
CCOC(=O)CN1CCc2c(C)nc3c(-c4ccc(OC)c(OC)c4)cnn3c21,1,12*,3,13,10,2,-1,-1
COC(=O)CCCC1=CC2=CC(=O)C(C)(OC(=O)CCc3ccccc3)C(=O)C2=CO1 (stereo not drawn),4,-1,-6,-6,25,-6,·,·
COc1ccccc1/C=N/Nc1cc(N(C)C)nc(N(C)C)n1,1,18*,-4,2,12,1,30*,5
CN1CCN(CC(=O)NN(Cc2ccccc2)c2ccccc2)CC1,8,12*,-2,5,1,6,2,-4
NC(=O)c1ccc(C(F)(F)F)n(Cc2ccc(Cl)cc2)c1=O,4,9.9*,6,9,9,1,1,2
CN(C)c1cc(N/N=C\c2ccccc2)nc(N(C)C)n1,-1,16*,0,8,7,-3,38*,7
COc1cc([C@@H]2CC=C(C(=O)O)[C@H](c3ccc(C)cc3)N2S(=O)(=O)c2ccc(C)cc2)cc(OC)c1OC,-2,·,·,8,3,3,·,·
Cc1ccccc1N(CC(=O)NCc1ccccc1)C(=O)CCC(=O)Nc1nccs1,1,1,-1,-1,-2,-3,·,·
CN(C)c1nc(SCCOC(=O)COc2ccc(Cl)cc2Cl)nc(N(C)C)n1,-6,11*,-2,1,-4,-1,-3,-2
CCOC(=O)C1CCCN(CC(O)COc2ccc(OC)cc2C(C)(C)C)C1 (stereo not drawn),-1,11*,1,4,0,2,0,-4
Cc1ccc(NC(=O)NC2CCCCCCC2)c(C)c1,-7,·,·,0,·,1,·,·
Cc1cc(C2(c3ccc(O)c(C)c3)C(=O)Nc3ccccc32)ccc1O,-3,16*,8,-3,2,7,6,5
CC(C)(C)P(=O)(CO)c1ccccc1 (stereo not drawn),-2,11*,-2,6,1,5,-3,-4
O=C(CSc1nnc(-c2cccs2)o1)NCC1CN(Cc2ccccc2)CCO1 (stereo not drawn),-4,19*,-1,-7,3,2,-4,-6
O=c1c2cc(N3CCOCC3)ccc2[nH]c(=S)n1Cc1ccco1,9,10*,9,2,19,2,-3,-1
COc1ccc(C(=O)NNC(=O)CCc2ccccc2OC)cc1,0,16*,-4,11,0,4,-4,-3
CCN(CC)S(=O)(=O)c1ccc2c(c1)nc(CCC(=O)OCc1c(C)noc1C)n2C,10,-1,-1,2,-4,-1,·,·
COc1ccc(C2C3=C(CC(C)(C)CC3=O)Oc3ncn(Cc4ccccc4)c(=N)c32)cc1 (stereo not drawn),4,11*,4,4,4,7,-3,-3
SMILES,PAFAH2 inh,PP5 primary,PP1 counter,PAFAH1B3 FP inh,pPAFAH FP inh,PAFAH1B2 inh,PP5 conf,PP1 inh counter
NC(=O)c1cccc(-c2cc(Nc3ccc(OC(F)(F)F)cc3)ncn2)c1,-41,10*,10,-16,-3,2,6,9
O=C(N/C(=C/c1cn(-c2ccccc2)nc1-c1ccccc1)C(=O)N1CCOCC1)c1ccc(Cl)cc1Cl,-6,-1,-1,3,4,2,·,·
COc1cccc2cc(C(=O)C3=C(O)C(=O)N(CCN4CCOCC4)C3c3ccc(Cl)cc3)oc12 (stereo not drawn),-5,2,8,2,1,-2,·,·
O=C(c1ccc(C(F)(F)F)cc1)c1c[nH]c(C(=O)NCCCn2ccnc2)c1,-1,12*,-3,6,0,9,-2,-3
Cc1nc(N2CCCCC2)sc1C(=O)c1cccc([N+](=O)[O-])c1,5,5,9,5,11,1,·,·
CC1(NC(=O)CCc2nc3sc4c(c3c(=O)[nH]2)CCCC4)CCS(=O)(=O)C1 (stereo not drawn),18,10*,-22,5,20,-1,-4,-2
CCCNC(=O)c1ccc(N2CCC3(CC2)CC(c2ccccc2)=NO3)c(NC(=O)c2ccc(Br)cc2)c1,-8,2,9,7,-1,-3,·,·
COc1ccc(/C=C2/C(=O)N(c3cccc(F)c3)N=C2C)c(OC)c1,11,4,0,9,4,5,·,·
CC(=O)Nc1cc2c(cc1C(=O)c1ccccc1)OCCO2,-9,2,0,12,1,-4,·,·
CCCCN(CCCC)S(=O)(=O)c1ccc(SCC(=O)OCC)c([N+](=O)[O-])c1,-3,3,2,1,6,-1,·,·
CN(C)CCCN1C(=O)c2cccc3c([N+](=O)[O-])ccc(c23)C1=O,4,-1,-5,21,5,9,·,·
O=C(CS(=O)(=O)c1ccc(Cl)c(Cl)c1)Nc1ccccc1Cl,7,11*,1,1,1,5,-4,-3
CCOC(=O)C1CCN(S(=O)(=O)Cc2ccc(Cl)cc2)CC1,-2,3,3,4,9,5,·,·
CN1C=CC=C/C1=C1\SC(=S)N(C2CCCCC2)C1=O,11,9.7*,1,0,2,6,-1,-1
COc1cc(/C=N/Nc2ccccc2[N+](=O)[O-])cc(OC)c1O,2,0,-2,6,21,0,·,·
CCC(Oc1ccccc1)C(=O)Nc1ccc(S(=O)(=O)Nc2cnc3ccccc3n2)cc1 (stereo not drawn),-8,3,-4,6,1,-3,·,·
CCOC(=O)C1=C(CS(=O)(=O)c2ccccc2)NC(=O)NC1c1ccccc1 (stereo not drawn),-1,-9,-7,10,-12,4,·,·
O=C(NC1CC1)C1Nc2ccc(OC(F)(F)F)cc2C2C=CCC12 (stereo not drawn),3,1,-1,1,6,1,·,·
CC(=O)N1C[C@H]2CON(C)[C@H]2C[C@H]1c1cccc(-c2ccccc2)c1,-1,·,·,1,·,2,·,·
